Experimental findings from PubChem BioAssay (NCI) are described below.

A short description of test [1]: NCI Yeast Anticancer Drug Screen. Data for the rad50 strain (AID 155).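 Further: 0% = growth of vehicle-only cultures of the same strain.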 To be noted: S. cerevisiae rad50 strain growth inhibition, stronger effect = higher value. A digest of the protocol: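 Genetically altered yeast (DNA repair pathway); compound treatment; growth inhibition vs vehicle ctrl.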
A short description of test [2]: NCI Yeast Anticancer Drug Screen. Data for the mec2-1 strain (AID 157). To be noted: S. cerevisiae mec2-1 strain, stronger effect = higher value. In short, it runs like this: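 Cells of the genetically defined mec2-1 yeast strain are incubated with test compound. Inhibition of growth is calculated against vehicle-treated controls.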
The nature of test [3]: NCI Yeast Anticancer Drug Screen. Data for the sgs1 mgt1 strain (AID 161).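 Further: 0% = growth of cultures given vehicle only.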 To be noted: S. cerevisiae sgs1 mgt1 strain, stronger effect = higher value. In short, it runs like this:
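Test agents were incubated with a DNA-repair-mutant yeast strain. Growth was then read and compared against vehicle-treated controls.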

Test [4] in a line: NCI Yeast Anticancer Drug Screen. Data for the cln2 rad14 strain (AID 165).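 Further: 0% = growth equal to vehicle treated cultures.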 To be noted: S. cerevisiae cln2 rad14 strain, stronger effect = higher value. In short, it runs like this: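 The screen exposed genetically defined yeast (cln2 rad14) to test compounds and scored growth inhibition relative to vehicle-treated controls.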
Test [5] is described as follows: NCI Yeast Anticancer Drug Screen. Data for the bub3 strain (AID 167). The settings on record: S. cerevisiae bub3 mutant strain, stronger effect = higher value. In short, it runs like this:
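Yeast carrying a defined mutation is treated with each compound, and growth is compared with that of vehicle-exposed cells to give inhibition.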

Test [6] in a line: NCI Yeast Anticancer Drug Screen. Data for the mlh1 rad18 strain (AID 175). The settings on record: S. cerevisiae mlh1 rad18 strain growth inhibition, stronger effect = higher value. In short, it runs like this: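 Compound-treated yeast growth, normalised to vehicle controls. Strain bears defined DNA repair mutations.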
Setting [7] is: at 5.0 µM (retest, dose inferred, filed as 0.5).
[8] abbreviates: at 50.0 µM (retest, dose inferred, filed as 5.0).

The panel holds about 79,000 compounds, 15% with a hit somewhere; the sample as a whole holds those more often. Values without a mark were called inactive. The source made the active and inactive calls. No stated cut-off is given here; in the data, active means growth inhibition above about 70%; inactive means the rest.

On to `COC(=O)CCCCC(=O)N(C(C)C)C(C)C`, for which the growth inhibition in test [1] (setting [7]) is 4%; in test [1] (setting [8]), -10%; in test [1] (at 50.0 µM) it was -8.6%; in test [2] (setting [7]), -5%; in test [2] (setting [8]), -1%; in test [2] (at 50.0 µM), -14.4%. Further, the growth inhibition in test [3] (setting [7]) was -11%; in test [3] (setting [8]), -11%; in test [3] (at 50.0 µM), -19.8%; in test [4] (setting [7]), -2%; in test [4] (setting [8]) it was 11%; in test [4] (at 50.0 µM), 76.3% (active). The growth inhibition in test [5] (setting [7]) is 2%; in test [5] (setting [8]) it was 4%; in test [5] (at 50.0 µM), -3.5%; in test [6] (setting [7]) it was 5%; in test [6] (setting [8]) it was -5%; in test [6] (at 50.0 µM), 19.1%.
`O=C1C(=O)c2ccccc2C(O)=C1Sc1ccccc1`: the growth inhibition in test [1] (setting [7]) is 23%; in test [1] (setting [8]) it was 92% (active); in test [1] (at 50.0 µM) it was 95.2% (active); in test [2] (setting [7]), 20%; in test [2] (setting [8]), 89% (active); in test [2] (at 50.0 µM), 92.4% (active). Also, the growth inhibition in test [3] (setting [7]) is 44%; in test [3] (setting [8]), 95% (active); in test [3] (at 50.0 µM) it was 95% (active); in test [4] (setting [7]), 41%; in test [4] (setting [8]), 88% (active); in test [4] (at 50.0 µM) it was 79.3% (active). In addition, the growth inhibition is 15% in test [5] (setting [7]); 94% (active) in test [5] (setting [8]); 93.7% (active) in test [5] (at 50.0 µM); 34% in test [6] (setting [7]); 93% (active) in test [6] (setting [8]); 95.5% (active) in test [6] (at 50.0 µM).
In the case of `CC(=O)NNc1nc(C)c(C(=O)NNC(=O)C(=O)Nc2ccc(Cl)c([N+](=O)[O-])c2)s1`, the growth inhibition in test [1] (setting [7]) is 34%; in test [1] (setting [8]) it was 34%; in test [1] (at 50.0 µM), 70.6% (active); in test [2] (setting [7]), 19%; in test [2] (setting [8]), 19%; in test [2] (at 50.0 µM) it was 20.9%. For the same molecule, the growth inhibition in test [3] (setting [7]) is 32%; in test [3] (setting [8]), 32%; in test [3] (at 50.0 µM), 69.2%; in test [4] (setting [7]) it was 18%; in test [4] (setting [8]), 18%; in test [4] (at 50.0 µM), 51.6%. Further, the growth inhibition in test [5] (setting [7]) is 19%; in test [5] (setting [8]) it was 19%; in test [5] (at 50.0 µM) it was 55.9%; in test [6] (setting [7]), 20%; in test [6] (setting [8]), 20%; in test [6] (at 50.0 µM) it was 50.4%.
For `CCN(CC)CCNC(=O)c1ccc(N=Cc2cc(Cl)cc(Cl)c2O)cc1`, the growth inhibition in test [1] (setting [7]) is 48%; in test [1] (setting [8]), 49%; in test [1] (at 50.0 µM), 81.2% (active); in test [2] (setting [7]), 32%; in test [2] (setting [8]) it was 48%; in test [2] (at 50.0 µM), 91% (active). The growth inhibition in test [3] (setting [7]) was 49%; in test [3] (setting [8]), 97% (active); in test [3] (at 50.0 µM), 88.8% (active); in test [4] (setting [7]) it was 24%; in test [4] (setting [8]), 99% (active); in test [4] (at 50.0 µM), 84.8% (active). Moreover, the growth inhibition in test [5] (setting [7]) was 88% (active); in test [5] (setting [8]) it was 97% (active); in test [5] (at 50.0 µM), 89.2% (active); in test [6] (setting [7]) it was 46%; in test [6] (setting [8]), 39%; in test [6] (at 50.0 µM) it was 85.7% (active).
With `Cc1cc(N=NC(N)=S)c2ccccc2c1O`, the growth inhibition in test [1] (setting [7]) is 4%; in test [1] (setting [8]), 22%; in test [1] (at 50.0 µM), 76.2% (active); in test [2] (setting [7]) it was -3%; in test [2] (setting [8]), 1%; in test [2] (at 50.0 µM), 24.9%. In addition, the growth inhibition in test [3] (setting [7]) is -5%; in test [3] (setting [8]) it was 16%; in test [3] (at 50.0 µM), 6.7%; in test [4] (setting [7]) it was -2%; in test [4] (setting [8]), -23%; in test [4] (at 50.0 µM), -22.1%. Further, the growth inhibition was 2% in test [5] (setting [7]); 15% in test [5] (setting [8]); 37.2% in test [5] (at 50.0 µM); -40% in test [6] (setting [7]); -1% in test [6] (setting [8]); 53.8% in test [6] (at 50.0 µM).
Turning to `CC(C)C[NH-].CC(C)C[NH-].[Cl][Pt+2]([Cl])([Cl])[Cl]`, the growth inhibition in test [1] (setting [7]) was 72% (active); in test [1] (setting [8]), 98% (active); in test [1] (at 50.0 µM), 85.2% (active); in test [2] (setting [7]) it was 46%; in test [2] (setting [8]) it was 99% (active); in test [2] (at 50.0 µM), 91.5% (active). Also, the growth inhibition in test [3] (setting [7]) is 70% (active); in test [3] (setting [8]) it was 99% (active); in test [3] (at 50.0 µM), 89.2% (active); in test [4] (setting [7]) it was 53%; in test [4] (setting [8]), 99% (active); in test [4] (at 50.0 µM), 83.5% (active). For the same molecule, the growth inhibition was 70% (active) in test [5] (setting [7]); 99% (active) in test [5] (setting [8]); 89.5% (active) in test [5] (at 50.0 µM); 66% in test [6] (setting [7]); 98% (active) in test [6] (setting [8]); 87.8% (active) in test [6] (at 50.0 µM).
`O=S(=O)(Nc1ccccc1)c1ccccc1C#Cc1ccccc1`: the growth inhibition is -3% in test [1] (setting [7]); 91% (active) in test [1] (setting [8]); 89.8% (active) in test [1] (at 50.0 µM); -2% in test [2] (setting [7]); 92% (active) in test [2] (setting [8]); 79.2% (active) in test [2] (at 50.0 µM). For the same molecule, the growth inhibition was 10% in test [3] (setting [7]); 93% (active) in test [3] (setting [8]); 86.9% (active) in test [3] (at 50.0 µM); -70% in test [4] (setting [7]); 92% (active) in test [4] (setting [8]); 74.3% (active) in test [4] (at 50.0 µM). In addition, the growth inhibition in test [5] (setting [7]) is 2%; in test [5] (setting [8]) it was 64%; in test [5] (at 50.0 µM), 89.8% (active); in test [6] (setting [7]), 3%; in test [6] (setting [8]), 95% (active); in test [6] (at 50.0 µM), 91.5% (active).
Take `CCOC(=O)/C(Cl)=C(\C)Nc1nc2c(ccc3ccccc32)s1`: the growth inhibition in test [1] (setting [7]) was 22%; in test [1] (setting [8]), 20%; in test [1] (at 50.0 µM), 8.8%; in test [2] (setting [7]), 1%; in test [2] (setting [8]), 66%; in test [2] (at 50.0 µM), 26.6%. For the same molecule, the growth inhibition was -8% in test [3] (setting [7]); 31% in test [3] (setting [8]); -0.75% in test [3] (at 50.0 µM); 15% in test [4] (setting [7]); 71% (active) in test [4] (setting [8]); 97.3% (active) in test [4] (at 50.0 µM). The growth inhibition in test [5] (setting [7]) was -4%; in test [5] (setting [8]), 94% (active); in test [5] (at 50.0 µM), 94.9% (active); in test [6] (setting [7]) it was 0%; in test [6] (setting [8]) it was 21%; in test [6] (at 50.0 µM) it was 0.6%.
Turning to `O=C(CBr)C1(Br)CCN(Cc2ccccc2)CC1`, the growth inhibition was 19% in test [1] (setting [7]); 99% (active) in test [1] (setting [8]); 99.3% (active) in test [1] (at 50.0 µM); 17% in test [2] (setting [7]); 99% (active) in test [2] (setting [8]); 99.8% (active) in test [2] (at 50.0 µM). Besides, the growth inhibition in test [3] (setting [7]) was 22%; in test [3] (setting [8]), 99% (active); in test [3] (at 50.0 µM) it was 99.6% (active); in test [4] (setting [7]) it was 8%; in test [4] (setting [8]), 99% (active); in test [4] (at 50.0 µM), 97.6% (active). Also, the growth inhibition was 6% in test [5] (setting [7]); 99% (active) in test [5] (setting [8]); 99.5% (active) in test [5] (at 50.0 µM); 30% in test [6] (setting [7]); 99% (active) in test [6] (setting [8]); 99.6% (active) in test [6] (at 50.0 µM).
